# About 83,000 compounds went through this panel and 20% of them were active in at least one assay; those are over-represented in the sample as a whole.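 Growth was measured after 48 h exposure to one concentration of compound in 96-well plates. Values under 10 count as active.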 Calls of active or inactive are those of the source.
# Test system: MDA-MB-468 breast
# Experiment: NCI-60 one-dose screen, 48 h (100 = growth as untreated, 0 = no growth, -100 = all killed)
# Conditions: 10 µM unless noted
row,SMILES,growth
1,CCCCCCc1cc(N=Nc2ccc(S(=O)(=O)Nc3cc(C)nc(C)n3)cc2)c(O)cc1O,102% (inactive)
2,CCOC(=O)CC1C(COC(=O)NC)OC(n2cnc3c(NC(=O)Nc4ccccc4)ncnc32)C1O[Si](C)(C)C(C)(C)C (stereo not given),61.9% (inactive)
3,CC#CC(=O)N1CCC[C@H]1c1nc(-c2ccc(C(=O)Nc3ccccn3)cc2)c2c(N)nccn12,59.6% (inactive)
4,O=c1c2cc(F)ccc2sc2c(NCCCNCCO)nc3ccccc3c12,-72.8% (active)
5,CC(C)c1ccc(-c2cnc3nonc3n2)cc1,21% (inactive)
6,Nc1nc(N)c2c(n1)NC(c1ccc(F)cc1)CC(c1ccc(Nc3nc(NCCO)nc(Nc4ccc(Cl)cc4)n3)cc1)=N2 (stereo not given),-68.5% (active)
7,NC(N)=Nc1ccc(Oc2cccc(NC(N)=Nc3ccc(Cl)c(C(F)(F)F)c3)c2)cc1,10.1% (inactive)
8,Cc1cc(Nc2cc(N3CCN(C)CC3)nc(/C=C/c3ccccc3)n2)n[nH]1,-17.8% (active)
9,COc1ccc2c(c1)C(=O)/C(=C/c1ccc(O)cc1)O2,-28.5% (active)
10,COC(=O)[C@]12CC[C@@H](C)[C@H](C)[C@@H]1C1=CC[C@@H]3[C@@]4(C)C(C=O)=C[C@@](C)(CO)C4=CC[C@@]3(C)[C@]1(C)CC2,20% (inactive)
11,COC(=O)c1ccccc1Cl,109% (inactive)
12,C#CCNc1nc(NCCNC(=O)CCl)nc(N(C)CCCCc2ccccc2)n1,86% (inactive)
13,COc1ccc(-c2cn[nH]c2-c2cc(OC)c3c(c2)OCCO3)cc1,5.64% (active)
14,C[C@H](Nc1ncnc2ccc(-c3cnc(Cl)c(NS(C)(=O)=O)c3)cc12)c1ccccc1,-62.4% (active)
15,Cn1ccc(Cc2cnc(N)s2)n1,103% (inactive)
16,CN(C)CCCNCc1ccc(-c2ccc(F)c(Cl)c2)o1,-66.3% (active)
17,CSc1[nH]c(=O)ncc1F,98.1% (inactive)
18,COc1ccc([C@@H]2[C@@H](Cl)C(=O)N2c2cc(OC)c(OC)c(OC)c2)cc1C,18.9% (inactive)
19,C(=C(\C1=NCCN1)n1cnc2ccccc21)/c1ccc2ccccc2c1,26.2% (inactive)
20,Nc1nc(Cl)cc(=O)n1Cc1ccccc1,97.3% (inactive)

row,SMILES,growth
1,NC(=S)N/N=C/c1cc(-c2cccc(N)c2)ccn1,-11.8% (active)
2,COc1ccccc1OCC(=O)N1CCCCCC1,97.1% (inactive)
3,Cc1cc(C(c2ccccc2)c2ccccc2)ccc1NS(=O)(=O)c1ccccc1,111% (inactive)
4,CC(=O)c1cnc(-c2ccccc2)nc1CBr,49.6% (inactive)
5,Cc1cccc(NC(=O)Nc2ccc(-c3ccc4c(c3)NC(=O)/C4=C\c3ccc[nH]3)cc2)c1,-0.651% (active)
6,Br/C(=N\Nc1nn[nH]n1)c1ccccc1,104% (inactive)
7,O=C(O)CCCCCNC(=O)OCc1ccccc1,116% (inactive)
8,COc1cc2c(cc1-c1c(C)noc1C)ncc1nc(C3CC3)n([C@H](C)COC(F)F)c12,46% (inactive)
9,COc1cc(/C=C2/C=C(c3ccc(C(C)(C)C)cc3)N(CCc3ccc(S(N)(=O)=O)cc3)C2=O)cc(OC)c1OC,55.6% (inactive)
10,COc1ccc2ncccc2c1Cc1c(OC)ccc2ncccc12,8.37% (active)
11,Cn1cc([C@@H]2Nc3ccc4[nH]ncc4c3[C@H]3[C@H]4CCC(C4)[C@H]32)c(C(F)(F)F)n1,53.4% (inactive)
12,CC[C@@H](C(=O)[C@H](C)[C@H](O)[C@@H](C)[C@H]1O[C@H]([C@@H](CC)C(=O)O)CC[C@H]1C)C1O[C@]2(C=C[C@@H](O)[C@]3(CC[C@@](C)([C@H]4CC[C@](O)(CC)[C@H](C)O4)O3)O2)[C@H](C)C[C@@H]1C (stereo not given in full),0.843% (active)
13,COc1ccc([C@@H]2c3[nH]c4ccccc4c3C[C@H]3C(=O)N(C4CCN(CC5CCCCC5)CC4)CC(=O)N23)c(OC)c1,58.7% (inactive)
14,CC1Cc2c(ncnc2-n2cnc3ccccc32)N(C)c2ccccc21 (stereo not given),9.47% (active)
15,O=c1[nH]c([C@@H]2CCCN2)nc2c1oc1ccc(Cl)cc12,33.6% (inactive)
16,Nc1ccccc1C(=O)Nc1ccc(Cl)cc1Cl,94.5% (inactive)
17,CN(c1ccc(Br)cc1)S(=O)(=O)c1ccc(-c2cnc(C3CC3)o2)cc1,11.7% (inactive)
18,N=C(N)c1nn(C2OC(CO)C(O)C2O)c2nc[nH]c(=O)c12 (stereo not given),-59% (active)
19,CNc1cc(C(=O)O)nc(NC)n1,95.5% (inactive)
20,N=C(N)c1ccc(-c2ccc(-c3ccc(-c4cccs4)s3)s2)cc1F,79.5% (inactive)
